Data reported in PubChem BioAssay (NCI).
This is part of a sample that, as a whole, favours compounds with a hit. Of some 83,000 tested, about 20% had one in any assay.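 Each cell line was grown in a 96-well plate and treated with one concentration of compound for 48 hours. Values below 10 were considered active.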 Unmarked numbers belong to inactive results. Calls of active or inactive are those of the source.

Tests used:
Assay in all cases: NCI-60 one-dose screen, 48 h (100 = growth as untreated, 0 = no growth, -100 = all killed)
Settings in all cases: 10 µM unless noted
[1] = system: NCI-H23 lung
[2] = system: NCI-H226 lung
[3] = system: NCI-H322M lung
[4] = system: HOP-62 NSCLC
[5] = system: NCI-H460 lung
[6] = system: HOP-92 NSCLC
[7] = system: NCI-H522 lung
[8] = system: A549/ATCC NSCLC
[9] = system: 786-0 renal
[10] = system: COLO 205 colon

## Cc1ccc2c(c1)O/C(=C\c1cccc(OCC(=O)c3ccccc3)c1)C2=O
[1]
  growth: 97.4%
[2]
  growth: 93.6%
[3]
  growth: 116%
[4]
  growth: 90.3%
[5]
  growth: 107%
[6]
  growth: 75.2%
[7]
  growth: 70.3%
[8]
  growth: 81.6%
[9]
  growth: 91.1%
[10]
  growth: 101%

## O=C1Nc2ccccc2/C1=C/C(=N/c1nnc(-c2ccccc2)s1)c1ccccc1
[1]
  growth: 45.7%
[2]
  growth: 86.5%
[3]
  growth: 95.7%
[4]
  growth: 57%
[5]
  growth: 88.2%
[6]
  growth: 45.4%
[7]
  growth: -59.3% (active)
[8]
  growth: 80.2%
[9]
  growth: -19.3% (active)
[10]
  growth: 2.53% (active)

## COC(=S)SCN(CSC(=S)OC)c1ccc(Cl)cc1
[1]
  growth: 80%
[2]
  growth: 69.9%
[3]
  growth: 76.1%
[4]
  growth: 76.9%
[5]
  growth: 87%
[6]
  growth: 74.7%
[7]
  growth: 79.9%
[8]
  growth: 81.6%
[9]
  growth: 94.3%
[10]
  growth: 111%

## CCCCCC(=O)Oc1ccc(/C(=C(\C)c2ccccc2)c2ccc(OCCN(CC)CC)cc2)cc1
[1]
  growth: 79.8%
[2]
  growth: 93.3%
[3]
  growth: 81%
[4]
  growth: 91.7%
[5]
  growth: 52.3%
[6]
  growth: 52.8%
[7]
  growth: 62.4%
[8]
  growth: 67.7%
[9]
  growth: 57.4%
[10]
  growth: 15%

## CC1(C)CC(C(=O)OCCCCCCCCCCC[P+](c2ccccc2)(c2ccccc2)c2ccccc2)C(C)(C)N1O (stereo not given)
[1]
  growth: -61.1% (active)
[2]
  growth: -65.6% (active)
[3]
  growth: -20.6% (active)
[4]
  growth: -45.5% (active)
[5]
  growth: -79.8% (active)
[6]
  growth: -68.8% (active)
[7]
  growth: -29.4% (active)
[8]
  growth: -42.6% (active)
[9]
  growth: -75.4% (active)
[10]
  growth: -79.9% (active)

## COc1ccc(-c2nn(-c3ccccc3)cc2/C=C/C(=O)OCc2cn(-c3ccc(F)c(Cl)c3)nn2)cc1
[1]
  growth: 72.6%
[2]
  growth: 80.5%
[3]
  growth: 92.1%
[4]
  growth: 78.5%
[5]
  growth: 96.7%
[6]
  growth: 101%
[7]
  growth: 65.2%
[8]
  growth: 92.1%
[9]
  growth: 101%
[10]
  growth: 104%

## CCN(CC)CCCCNc1ccc(NCCCCN(CC)CC)c2c1C(=O)c1ccccc1C2=O
[1]
  growth: 77.5%
[2]
  growth: 113%
[3]
  growth: 110%
[4]
  growth: 101%
[5]
  growth: 57.4%
[6]
  growth: 55.5%
[7]
  growth: 96.6%
[8]
  growth: 56.6%
[9]
  growth: 82%
[10]
  growth: 76.1%

## OC(c1cccc(C(F)(F)F)c1)c1cnccc1NC1CCCCCC1 (stereo not given)
[1]
  growth: 26.1%
[2]
  growth: 62.4%
[3]
  growth: 46.3%
[4]
  growth: 74.4%
[5]
  growth: -23.9% (active)
[6]
  growth: 5.31% (active)
[7]
  growth: 58.6%
[8]
  growth: 53.8%
[9]
  growth: 56.2%
[10]
  growth: -76.3% (active)

## O=C1C=CC(=O)N1c1ccc(Cc2ccc(N3C(=O)C=CC3=O)cc2)cc1
[1]
  growth: 86%
[2]
  growth: 84.8%
[3]
  growth: 100%
[4]
  growth: 90.5%
[5]
  growth: 94.8%
[6]
  growth: 90%
[7]
  growth: 94.5%
[8]
  growth: 111%
[9]
  growth: 97.1%
[10]
  growth: 115%

## O=C(CO[N+](=O)[O-])Nc1ccc(C(=O)/C=C/c2ccc3c(c2)OCO3)cc1
[1]
  growth: 58.1%
[2]
  growth: 107%
[3]
  growth: 108%
[4]
  growth: 112%
[5]
  growth: 108%
[6]
  growth: 77.3%
[7]
  growth: 97.6%
[8]
  growth: 88.9%
[9]
  growth: 109%
[10]
  growth: 113%

## COc1cc(OC)c(/C=C/c2cc[n+](C)c3ccccc23)c(OC)c1
[1]
  growth: 17.3%
[2]
  growth: 23.1%
[3]
  growth: 6.52% (active)
[4]
  growth: 17.1%
[5]
  growth: 4.59% (active)
[6]
  growth: -10.8% (active)
[7]
  growth: -35.3% (active)
[8]
  growth: 8.24% (active)
[9]
  growth: 26.1%
[10]
  growth: -83.9% (active)

## O=C(/C=C/c1cccc(Br)c1)c1ccccc1
[1]
  growth: 98.7%
[2]
  growth: 92.8%
[3]
  growth: 97.7%
[4]
  growth: 70%
[5]
  growth: 104%
[6]
  growth: 79%
[7]
  growth: 64.1%
[8]
  growth: 72.7%
[9]
  growth: 72.3%
[10]
  growth: 99.7%

## COc1cccc(/C=C2/C(=O)N(Cc3ccco3)SC2=S)c1OC
[1]
  growth: 108%
[2]
  growth: 101%
[3]
  growth: 98.7%
[4]
  growth: 105%
[5]
  growth: 102%
[6]
  growth: 93%
[7]
  growth: 83.7%
[8]
  growth: 100%
[9]
  growth: 101%
[10]
  growth: 111%
